These results are taken from PubChem BioAssay (NCATS).

Results filed as inconclusive are left out. The source made the active and inactive calls. The call rests on the fitted dose curve; in most records, active means well fitted curve in the direction sought with a large enough effect; inconclusive means small, poorly fitted or top-dose-only effect, or another doubt; inactive means no such curve, though single readings can be large; an effect the other way counts as inactive or inconclusive.

Sequence of D(1A) dopamine receptor (Homo sapiens) (P21728 whole entry, looked up): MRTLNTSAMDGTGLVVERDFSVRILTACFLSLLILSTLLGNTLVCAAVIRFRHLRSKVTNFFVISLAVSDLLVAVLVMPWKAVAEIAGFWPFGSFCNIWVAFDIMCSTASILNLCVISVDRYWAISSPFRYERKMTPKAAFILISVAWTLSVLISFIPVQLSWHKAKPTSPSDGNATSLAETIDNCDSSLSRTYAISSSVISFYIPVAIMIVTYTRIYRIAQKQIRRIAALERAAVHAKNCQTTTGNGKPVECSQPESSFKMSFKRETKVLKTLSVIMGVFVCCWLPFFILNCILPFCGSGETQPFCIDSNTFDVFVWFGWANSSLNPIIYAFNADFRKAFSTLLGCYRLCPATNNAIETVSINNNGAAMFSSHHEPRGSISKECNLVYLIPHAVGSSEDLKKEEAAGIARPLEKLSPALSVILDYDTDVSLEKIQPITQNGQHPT

One assay deals with D(1A) dopamine receptor (Homo sapiens) (UniProt P21728). Kind of assay: HTS Assay for Allosteric Agonists of the Human D1 Dopamine Receptor: Primary Screen for Agonists (AID 488981). The following applies: Inducible HEK293 T-REx D1 cells, calcium-flux fluorescence, 180 s kinetic; series mostly up to 41.8 µM. The essentials:
(§1)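 Tetracycline-induced HEK293 T-REx cells force-coupled to calcium signalling were incubated overnight at 30 C and dye-loaded at room temperature. Calcium flux over 180 s after compound addition flagged agonists; a further 180 s read after EC20 dopamine flagged potentiators.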
For `CN[C@H](CC(C)C)C(=O)N[C@H]1C(=O)N[C@@H](CC(N)=O)C(=O)N[C@@H]2C(=O)N[C@H]3C(=O)N[C@H](C(=O)N[C@H](C(=O)O)c4cc(O)cc(O)c4-c4cc3ccc4O)[C@H](O)c3ccc(c(Cl)c3)Oc3cc2cc(c3O[C@@H]2O[C@H](CO)[C@@H](O)[C@H](O)[C@@H]2O[C@H]2C[C@](C)(N)[C@H](O)[C@H](C)O2)Oc2ccc(cc2Cl)[C@H]1O`, the outcome was inactive.
Same read-out and setting: for `O=c1[nH]c(=O)n([C@H]2C[C@@H](O)[C@@H](CO)O2)cc1C=CBr` the value was “inactive”; for `COc1ccc2cc([S+]([O-])Cc3ncc(C)c(OC)c3C)nc2c1`, “inactive”.

A further assay shares this target. In words: HTS Assay for Allosteric Agonists of the Human D1 Dopamine Receptor: Primary Screen for Potentiators (AID 488982). The following applies: HEK293 T-REx D1 inducible cells, calcium flux, kinetic fluorescence; series mostly up to 8.37 µM. The method, boiled down:
as §1
Consider `CN[C@H](CC(C)C)C(=O)N[C@H]1C(=O)N[C@@H](CC(N)=O)C(=O)N[C@@H]2C(=O)N[C@H]3C(=O)N[C@H](C(=O)N[C@H](C(=O)O)c4cc(O)cc(O)c4-c4cc3ccc4O)[C@H](O)c3ccc(c(Cl)c3)Oc3cc2cc(c3O[C@@H]2O[C@H](CO)[C@@H](O)[C@H](O)[C@@H]2O[C@H]2C[C@](C)(N)[C@H](O)[C@H](C)O2)Oc2ccc(cc2Cl)[C@H]1O`, for which the outcome was inactive.
As for `O=c1[nH]c(=O)n([C@H]2C[C@@H](O)[C@@H](CO)O2)cc1C=CBr`, the result was inactive.
For the compound `COc1ccc2cc([S+]([O-])Cc3ncc(C)c(OC)c3C)nc2c1`, the result was inactive.
